Laboratory results: PubChem BioAssay AID463173 (ICCB-Longwood Screening Facility, Harvard Medical School, 2010)
The whole screen tested about 52,000 compounds, of which about 4,300 (8.3%) were called active. The full list was thinned out, with actives kept by preference. Values without a mark were called inactive. Rule as the data show it: active = survival mostly below about 52% (no sharp cut-off); inactive = mostly above about 56%.

Tested on: DeltatarO mutant
Test: growth inhibition of S. aureus wild type versus tarO mutant, primary screen, teichoic acid synthesis inhibitors, RN4220, OD600 (AID 463173)
Details: OD600, 18 h, stronger effect = lower value, screened at 18.75 µg/mL (by protocol)

Row | SMILES | survival
1 | COc1cc(C2c3c(oc4ccccc4c3=O)C(=O)N2c2nnc(C(C)C)s2)cc(OC)c1OC (stereo unspecified) | 63%
2 | CCOC(=O)c1c(-c2ccccc2)oc2ccc(OCc3ccccc3Br)cc12 | 38% (active)
3 | O=C(Cc1ccccc1)Nc1nnc2n1CCS2 | 71%
4 | C=Cc1ccc(Cn2c(C)c(CNCCc3ccccc3C)c(C(=O)O)c2C)cc1 | 53%
5 | Cc1ccccc1C1CC(=O)Nc2ccc3ccccc3c21 (stereo unspecified) | 93%
6 | CCOc1ccc(C(=O)NCC(c2cccs2)S(=O)(=O)c2ccccc2)cc1 (stereo unspecified) | 97%
7 | COCCNS(=O)(=O)c1ccc(S(=O)(=O)N2CCCCC2)cc1 | 103%
8 | COc1ccc(NS(=O)(=O)c2ccc3[nH]c4c(c3c2)CCCCCC4)cc1 | -2% (active)
9 | CCOc1ccc2oc(=O)cc(CN3CCN(C(=O)c4cccc(F)c4)CC3)c2c1 | 31% (active)
10 | COc1ccc(NS(=O)(=O)c2ccc3c(c2)CCN3C(=O)CCC(=O)O)cc1Cl | 93%
11 | Cc1ccc2c(c1)C(c1ccc(F)cc1)N(C(=O)C(C)C)CC(=O)N2 (stereo unspecified) | 82%
12 | CC1CCN(C(=O)CSc2nc3c([nH]c4ccccc43)c(=O)n2-c2ccccc2)CC1 | 75%
13 | COc1ccc(C(=O)Nc2nnc(S(=O)(=O)N(CC(C)C)c3ccc(C)cc3)s2)cc1OC | 68%
14 | Cc1ccc(CCNC(=O)c2ccc(CS(=O)(=O)Cc3ccc(Cl)cc3)o2)cc1 | 84%
15 | COC(=O)c1ccc(NC(=O)CN(Cc2ccccc2)S(=O)(=O)c2ccc(Cl)cc2)cc1 | 40% (active)
16 | CNC(=O)C1CCC(Cn2c(=O)c3sccc3n(CC(=O)Nc3cc(F)ccc3F)c2=O)CC1 (stereo unspecified) | 79%
17 | COc1ccccc1CCNC(=O)Cc1c(C)c2ccc(O)cc2oc1=O | 57%
18 | Cc1nc(C)c(-c2ccc(SCC(=O)Nc3ccc(Br)cc3)nn2)s1 | 101%
19 | Fc1ccc(CNc2nc(-c3ccccc3)cc(C(F)(F)F)n2)cc1 | 4% (active)
20 | COc1ccc(Cn2c(=O)sc3ccccc32)cc1 | 74%
21 | Cn1c(=O)c(=O)n(C)c2cc(S(=O)(=O)CCC(=O)Nc3ccc(F)cc3)ccc21 | 83%
22 | CCc1ccc(C(=O)c2cn(CC(=O)Nc3ccc(C)c(C)c3)c3ccccc3c2=O)cc1 | 108%
23 | CCCCNS(=O)(=O)c1ccc(NC(=O)c2c(-c3ccccc3)noc2C)cc1 | 101%

Row | SMILES | survival
24 | CCn1c(SCCOc2ccccc2F)nc2ccccc21 | 0% (active)
25 | COc1cccc(CNC(=O)c2[nH]c3cc(C)ccc3c2Sc2ccccc2)c1 | 83%
26 | COc1ccc(-c2noc(CNC(=O)c3cc(OC)c(OC)c(OC)c3)n2)cc1 | 55%
27 | CCN(CCCNC(=O)CSc1cc(=O)n(C)c2cc(Cl)ccc12)c1cccc(C)c1 | 90%
28 | COc1ccc2nc(NC(=O)c3ccc(S(=O)(=O)N4CCC(C)CC4)cc3)sc2c1 | 91%
29 | NC(=O)CSc1nnc(COc2cccc3ccccc23)o1 | 89%
30 | CCN(CC)S(=O)(=O)c1nnc(NC(=O)COc2ccccc2F)s1 | 103%
31 | CC(C)c1ccc(NS(=O)(=O)c2ccc3[nH]cc(C(=O)NC4CCCC4)c(=O)c3c2)cc1 | 4% (active)
32 | O=C(COc1cccc(-n2cnnn2)c1)NC1CCCCC1 | 83%
33 | Cc1ccc2c(CC(=O)Nc3nnc(C(C)C)s3)coc2c1C | 101%
34 | Cc1cc(C)cc(N(CC(=O)Nc2c(C)cc(C)cc2C)S(=O)(=O)c2c(C)nn(C)c2C)c1 | -5% (active)
35 | CCC(Sc1nc2cc(OC)c(OC)cc2c(=O)n1Cc1ccc(Cl)cc1)C(=O)NCCOC (stereo unspecified) | 91%
36 | CC(=O)N1CCc2cc(C(=O)C[n+]3ccccc3)ccc21 | 91%
37 | COc1ccc(C2=NC(C)(C)N(CC(=O)Nc3cccc(C)c3)C2=O)cc1 | 76%
38 | CCOc1ccc(-c2nonc2NC(=O)c2oc3ccc(Br)cc3c2C)cc1 | 50%
39 | Cc1cc(C(=O)O)on1 | 83%
40 | CCOC(=O)c1ccc(-c2ccc(/C=C(\C#N)C(=O)Nc3ccc(C)cc3OC)o2)cc1 | 76%
41 | Cc1nn(-c2ccc(N3CCCC3)nn2)c(C)c1CCC(=O)Nc1ccc(F)c(Cl)c1 | 68%
42 | Cc1sc2ncn(CC(=O)N3CCN(c4ccccc4F)CC3)c(=O)c2c1S(=O)(=O)N1CCC(C)CC1 | 74%
43 | Cc1ccc(C(=O)Nc2ccc(C(=O)OCc3cc(=O)n4c5c(sc4n3)CCCC5)cc2)cc1 | 83%
44 | Cc1cc(C)cc(C(=O)NCC(c2ccc(N(C)C)cc2)N2CCCC2)c1 (stereo unspecified) | 95%
45 | CCOC(=O)c1ccc(NC(=O)C2(S(=O)(=O)c3ccc(Cl)cc3)CC2)cc1 | 75%
46 | COc1cc(Cn2c(=O)sc3ccccc32)ccc1OCCC(C)C | -2% (active)

Row | SMILES | survival
47 | Cc1cc(Nc2cccc(C(F)(F)F)c2)ncn1 | 54%
48 | Cn1c(=O)n(C)c2cc(N3CCOCC3)c(NS(=O)(=O)c3ccc(F)cc3)cc21 | 126%
49 | COc1cccc(CNC(=O)c2cc3c(-c4ccccc4F)nn(C)c3s2)c1 | 59%
50 | Nc1nonc1-c1nc2ccccc2n1CC(=O)Nc1ccc(F)cc1 | 169%
51 | Cc1ccc(NC(=O)C2CCCN(S(=O)(=O)c3cccc4nsnc34)C2)c(C)c1 (stereo unspecified) | 83%
52 | COCCNC(=O)CSc1nc2ccccc2nc1Cc1ccc(C)cc1 | 78%
53 | Cc1ccc(-n2nc(C(=O)N3CCC(C)CC3)c(=O)n(C)c2=O)cc1 | 86%
54 | CCNC(=S)N1CCC(NC(=O)c2ccccc2)CC1 | 110%
55 | CCOc1ccc(NC(=O)CCS(=O)(=O)c2cc3c4c(c2)CCN4C(=O)CC3)cc1 | 74%
56 | Cc1ccccc1Nc1c(-c2ccc(Cl)s2)nc2c(C)cccn12 | 69%
57 | CCCCN(CC)CCNC(=O)Cn1cnc2sc(C)c(S(=O)(=O)N3CCC(C)CC3)c2c1=O | 69%
58 | COc1ccc(-c2nc(SCC(=O)NC3CCCC3)c(-c3ccccc3)[nH]2)cc1OC | 65%
59 | CCOc1ccccc1N1CC(c2nc3ccccc3n2CCCCOc2ccccc2)CC1=O (stereo unspecified) | 59%
60 | Cc1cccc(C)c1OCCn1c(C2CC(=O)N(Cc3ccc(F)cc3)C2)nc2ccccc21 (stereo unspecified) | 4% (active)
61 | Cc1ccc(C)c(Nc2nn3c(=O)c4ccc(C(=O)NCc5ccccc5)cc4nc3s2)c1 | 55%
62 | COC(=O)c1ccc([C@@H]2Nc3c(OC)ccc(C)c3[C@@H]3C=CC[C@@H]32)cc1 | 49%
63 | O=C(O)c1ccc(CNCc2ccccc2Cl)s1 | 88%
64 | CCOc1ccccc1C(=O)N1CCC(c2nc3ccccc3o2)CC1 | 80%
65 | COc1ccc(NC(=O)C(C)N2CCN(C)CC2)cc1 (stereo unspecified) | 86%
66 | Cc1ccc2oc(-c3ccc(Cl)c(NC(=O)Cc4ccccc4)c3)nc2c1 | 95%
67 | COc1ccc2c(c1)CCc1c(C(=O)Nc3ccccc3C(F)(F)F)noc1-2 | 143%
68 | CCOc1ccc(CC(=O)NCCc2csc(-c3ccc(C(F)(F)F)cc3)n2)cc1 | 77%
69 | CCCCOc1ccc(C(=O)N2CCN(CCc3ccccn3)CC2)cc1 | 51%

Row | SMILES | survival
70 | CCCC1=Nc2cc(C(=O)NCc3ccc(OC)cc3)ccc2Sc2ccc(C)cc21 | 70%
71 | CCCS(=O)(=O)N1CCCC(C(=O)NCCCOC)C1 (stereo unspecified) | 77%
72 | COC(=O)CSc1nc2c(cc1C#N)CCCC2 | 106%
73 | Cc1oc(-c2ccccc2)nc1Cn1c(=O)cc(-c2ccccc2)c2c(C)nn(C)c21 | 92%
74 | CCN1CCOC(=O)C1CC(=O)Nc1ccc(Br)cc1 (stereo unspecified) | 44% (active)
75 | Cc1ccc2c(c1)C(c1ccc(F)cc1)N(C(=O)c1ccc(S(=O)(=O)N3CCCCC3)cc1)CC(=O)N2 (stereo unspecified) | 178%
76 | CCc1cccc(NC(=O)Cn2nc(CC)n3c(cc4cc(C)ccc43)c2=O)c1 | 56%
77 | N#CCCn1cc(CO)c(-c2ccccc2)n1 | 95%
78 | COC(=O)c1ccc(NS(=O)(=O)c2ccc3[nH]c4c(c3c2)CCCC4)cc1 | 6% (active)
79 | Cc1ccc(C(=O)CC2(O)C(=O)N(Cc3ccccc3F)c3ccccc32)cc1 (stereo unspecified) | 60%
80 | CCc1ccc(C2CC(=O)c3c([nH]c(C(=O)OC4CCCC4)c3C)C2)cc1 (stereo unspecified) | 97%
81 | COc1cc(-c2nc3nc[nH]n3c2Nc2ccc(C(C)C)cc2)ccc1O | 70%
82 | CCOc1ccc(NC(=O)c2sc3ccccc3c2Cl)cc1 | 68%
83 | CCCN1C(=O)c2oc3cc(C)cc(C)c3c(=O)c2C1c1ccc(F)cc1 (stereo unspecified) | 49% (active)
84 | CCN(C(=O)CSc1nc2ccccc2n1CC(=O)N1CCCC(C)C1)c1ccccc1 (stereo unspecified) | 109%
85 | COc1ccccc1NC(=O)C1CCC(CNS(=O)(=O)c2ccc3c(c2)CC(C)N3C(C)=O)CC1 (stereo unspecified) | 58%
86 | COC(=O)c1sccc1S(=O)(=O)N(CC(=O)Nc1cc(C)ccc1C)c1ccc(C)c(C)c1 | 88%
87 | O=C(CSc1nnc(-c2ccccc2Cl)o1)N1CCCc2ccccc21 | 35% (active)
88 | COc1cc(NC(=O)Cn2nc(C(F)(F)F)c3c2CCC3)cc(OC)c1OC | 130%
89 | CN(C)c1ccc(/C=C(\C#N)c2nc(-c3ccc(Cl)c(Cl)c3)cs2)cc1 | 76%
90 | CN1CCN(Cn2c(O)c(N=NC(=O)c3ccc(Br)cc3)c3cc(Br)ccc32)CC1 | 87%
91 | Cc1noc(-c2ccc(-c3noc(-c4ccccc4)n3)cc2)n1 | -4% (active)
